Results published in PubChem BioAssay (NCI).
Values joined by “and” are separate entries in the source; they are usually repeats but may differ in a detail not shown here. Equal values may be shown once. The panel holds about 83,000 compounds, 20% with a hit somewhere; the sample as a whole holds those more often.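 Testing used 96-well plates and a 48-hour single-concentration exposure. Example: -40 means 40% of the starting cells died.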 A number with no mark means an inactive call. Active and inactive are the calls of the source. The calls were made as follows: active = growth percent below 10; inactive = the rest.

Test system: MDA-MB-468 breast
Experiment: NCI-60 one-dose screen, 48 h (100 = growth as untreated, 0 = no growth, -100 = all killed)
Settings: 10 µM unless noted

| Structure (SMILES) | growth |
| --- | --- |
| CCCOC(=O)N[C@H]1CCc2cc(OC)c(OC)c(OC)c2-c2ccc(SC)c(=O)cc21 | -16.8% (active) |
| COc1ccc(/C=C/C(=O)c2nnn(-c3ccc(Br)cc3)c2C)cc1OC | 46.9% |
| Nc1nc2c(c3cnccc13)C(c1ccc(Cl)c(Cl)c1)Cc1cnccc1-2 (stereo not given) | -42.2% (active) |
| O=C(/C=C/c1cn(-c2ccccc2)nc1-c1ccccc1)OCc1cn(-c2cccc([N+](=O)[O-])c2)nn1 | 107% |
| Cc1cc(C(C)(C)C)cc(C)c1Br | 113% |
| Cc1cn(-c2cccc(NC(=O)c3ccc(C)c(Nc4nccc(-c5cccnc5)n4)c3)c2)cn1 | -41.4% (active) |
| COc1cc(-c2nn(C(=O)NCCN3CCN(C)CC3)cc2-c2ccncc2)ccc1Cl | 60.9% |
| COc1ccc(OC)c2ncccc12 | 89.9% |
| N=c1nc(N2CCCCC2)cc(N)n1O | 97.1% |
| CC(=O)NC(Cc1ccccc1)C(=O)Oc1ccc2ccccc2c1 (stereo not given) | 107% and 119% |
| C(=N/Nc1ncnc2nc[nH]c12)/c1ccccn1 | -27.3% (active) |
| CC(C)NC(=O)c1cc(-c2ccc(NC(=O)Nc3ccc(F)cc3)cc2)nc2cccnc12 | 88.9% |
| CN1C2CCC1/C(=C\c1ccc(F)cc1)C(=O)/C2=C/c1ccc(F)cc1 | 28.8% |
| C=Cc1nn2c(CCC(=O)c3nc4ccccc4[nH]3)nnc2s1 | 110% |
| CC(C)CCCC(=O)O | 90.8% |
| O=C1C(Cl)=C(SC2=NCCN2)C(=O)c2ccccc21 | 0.366% (active) |
| O=Nc1c2cccnc2n2nnc3ccc(Cl)cc3c12 | -69.4% (active) |
| Nn1c(N/N=C/c2nc3ccccc3s2)n[nH]c1=S | 109% |
| O=C1C=CC(=Nc2cc(Br)c(O)c(Br)c2)C=C1 | 51.4% |
| CSc1ccc(N=C=C(c2ccccc2)c2ccccc2)cc1 | 97.1% |

| Structure (SMILES) | growth |
| --- | --- |
| CC(=O)c1cc(C)c(OC(=O)c2ccccc2)c(C)c1 | 94% |
| Cn1c(COC(=O)N2CCCCC2)nc2c(N3CCOCC3)nc(-c3ccccc3)nc21 | -61.7% (active) |
| ClC(Cl)c1nc(-c2ccco2)n2nc(-c3ccccc3)cc2n1 | -54.2% (active) |
| O=C(Nc1ncc(Cc2ccccc2)s1)c1ccc2c(c1)OCCCO2 | 7.91% (active) |
| NS(=O)(=O)c1ccc(Nc2nc(SCC(=O)c3ccc(Cl)cc3)nc3c2CCCC3)cc1 | 57.9% |
| O=C1/C(=C/c2ccc([N+](=O)[O-])o2)Oc2ccc(Cl)cc21 | -34.5% (active) |
| CCc1ccc(-c2nnc(COc3ccc(-c4nc5cc(Cl)c(Cl)cc5[nH]4)cc3OC)o2)cc1 | 76.4% |
| Cc1csc(Nc2nc(-c3ccc(Cl)cc3)nc(C(Cl)(Cl)Cl)n2)n1 | 9.54% (active) |
| CC1=C(C)C(=O)C(Nc2cccc(C(=O)OC(C)(C)C)c2)=CC1=O | 37.5% |
| Cc1ccc2c(c1)-c1cc(C)nn1-c1ccc(C#N)cc1O2 | 40.9% |
| COc1cc(Cn2cc3c(c2)-c2onc(CO)c2CC3)cc(OC)c1OC | 81.6% |
| CCOC(=O)Nc1nn[nH]n1 | 101% |
| N#CC1=C2NCCCNc3oc(nc3C#N)Cc3ccccc3CC(=N1)O2 | 75.1% |
| CN1CCN(C(=O)[C@@]2(C)CC[C@]3(C)CC[C@]4(C)C(=CC[C@@H]5[C@@]6(C)C/C(=C/c7ccncc7)C(=O)C(C)(C)[C@@H]6CC[C@]54C)[C@@H]3C2)CC1 | 37.5% |
| COc1ccc(/C=C2\SC(=O)N(CN3CCN(c4cc5c(cc4F)c(=O)c(C(=O)O)cn5C4CC4)CC3)C2=O)cc1 | 108% |
| Cc1c(C(=N)C(C#N)C#N)c(=N)oc2c1ccc1ccccc12 | 54.5% |
| C[C@@H](Oc1cc(C(=O)Nc2ccc(C(=O)N3CCN(C)CC3)cc2)nnc1N)c1c(Cl)ccc(F)c1Cl | 62.3% |
| C/C=C/C1=CN2C(=O)c3cc(OC4OC(C)C(NC)C(C)(O)C4O)c(C)cc3N=C[C@@H]2C1 (stereo not given in full) | -52.9% (active) |
| CCCCCCCCCCCCN1CCCC(C)C1 (stereo not given) | 68.4% |
| O=C(/C=C/CN1CCCCC1)Nc1cc2c(Nc3ccc(F)c(Cl)c3F)ncnc2cc1OCCOC(F)F | -48.7% (active) |
